Source: PMC7862700, “An all-to-all approach to the identification of sequence-specific readers for epigenetic DNA modifications on cytosine”

The sequences below were run against T1, ERF (Homo sapiens, UniProt P50548 1-548) (assay: DAPPL (digital affinity profiling via proximity ligation, sequencing); 10 mM Tris-HCl pH 7.5, 50 mM NaCl, 1 mM DTT, 4% glycerol, room temperature, 30 min; GST-TFs on glutathione beads, 16-mer random dsDNA library, 0.1% formaldehyde crosslink after washing; high values mean tight binding). Conditions: protein: recombinant; tags: N-terminal GST; dsDNA, one strand shown.
T1 sequence: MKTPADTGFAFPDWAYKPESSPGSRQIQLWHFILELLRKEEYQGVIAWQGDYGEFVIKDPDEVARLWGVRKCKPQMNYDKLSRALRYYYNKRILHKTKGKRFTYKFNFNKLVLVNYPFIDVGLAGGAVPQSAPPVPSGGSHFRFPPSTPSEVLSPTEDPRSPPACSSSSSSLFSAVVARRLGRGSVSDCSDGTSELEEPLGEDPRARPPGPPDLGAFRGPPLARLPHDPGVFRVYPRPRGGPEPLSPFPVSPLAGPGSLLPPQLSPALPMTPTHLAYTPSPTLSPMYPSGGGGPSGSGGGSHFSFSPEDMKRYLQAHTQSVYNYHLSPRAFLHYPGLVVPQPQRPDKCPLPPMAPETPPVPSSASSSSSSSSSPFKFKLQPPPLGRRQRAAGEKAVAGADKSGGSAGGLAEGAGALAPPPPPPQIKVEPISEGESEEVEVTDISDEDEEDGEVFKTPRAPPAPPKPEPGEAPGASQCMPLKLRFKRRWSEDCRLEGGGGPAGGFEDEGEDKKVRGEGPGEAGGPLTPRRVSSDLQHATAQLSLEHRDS
In short: (§1)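 Binding signal is defined as a hexamer's read frequency for one factor over its frequency for the tag-only sample. To obtain reads, GST-fused human transcription factors were expressed in yeast, captured on glutathione beads, barcoded with DNA and pooled with that sample. Pools met 200 nmole of a 16-mer random double-stranded DNA library in Tris/NaCl/DTT/glycerol buffer for 30 min at room temperature before washing, 0.1% formaldehyde crosslinking, proximity ligation (BsaI/T4 ligase, 1 h, 37 °C), PCR and Illumina NextSeq500 sequencing.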

Sequence | binding signal
TCAACA | 1.03 fold enrichment (6-mer frequency, TF over GST control)
ACCACA | 1.05 fold enrichment (6-mer frequency, TF over GST control)
GTCCCA | 1.12 fold enrichment (6-mer frequency, TF over GST control)
TGGTGC | 1.11 fold enrichment (6-mer frequency, TF over GST control)
ACATGG | 1.14 fold enrichment (6-mer frequency, TF over GST control)
GTCTTG | 1.15 fold enrichment (6-mer frequency, TF over GST control)
ATGGTG | 1.13 fold enrichment (6-mer frequency, TF over GST control)
ACCACC | 1.17 fold enrichment (6-mer frequency, TF over GST control)
TGCCAA | 1.15 fold enrichment (6-mer frequency, TF over GST control)
CCGCTG | 1.03 fold enrichment (6-mer frequency, TF over GST control)
ACGTTG | 1.07 fold enrichment (6-mer frequency, TF over GST control)
CCATGC | 1.01 fold enrichment (6-mer frequency, TF over GST control)
GTTGAT | 1.05 fold enrichment (6-mer frequency, TF over GST control)
GTCTAC | 1.07 fold enrichment (6-mer frequency, TF over GST control)
CATCGC | 1.06 fold enrichment (6-mer frequency, TF over GST control)
AAGGCA | 1.04 fold enrichment (6-mer frequency, TF over GST control)
GGTTTT | 1.24 fold enrichment (6-mer frequency, TF over GST control)

The sequences below were run against T2, ETV3L (Homo sapiens, UniProt Q6ZN32 1-361) in the same assay as above. Conditions: protein: recombinant; tags: N-terminal GST; dsDNA, one strand shown.
T2 sequence: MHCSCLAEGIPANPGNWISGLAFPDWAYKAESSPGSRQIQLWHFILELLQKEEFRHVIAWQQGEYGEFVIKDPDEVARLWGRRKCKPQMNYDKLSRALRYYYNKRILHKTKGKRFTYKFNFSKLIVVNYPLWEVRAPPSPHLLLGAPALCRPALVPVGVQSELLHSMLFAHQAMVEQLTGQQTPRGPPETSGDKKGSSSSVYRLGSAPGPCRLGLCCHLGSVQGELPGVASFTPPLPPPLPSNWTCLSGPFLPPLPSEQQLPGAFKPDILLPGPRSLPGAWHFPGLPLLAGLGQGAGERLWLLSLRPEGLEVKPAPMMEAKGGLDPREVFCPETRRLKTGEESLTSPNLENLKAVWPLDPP
In short: as §1

Sequence | binding signal
TGGACC | 1.13 fold enrichment (6-mer frequency, TF over GST control)
TGCTGC | 1.34 fold enrichment (6-mer frequency, TF over GST control)
CCACAC | 1.11 fold enrichment (6-mer frequency, TF over GST control)
CGGCCT | 1.07 fold enrichment (6-mer frequency, TF over GST control)
GCCCAC | 1.04 fold enrichment (6-mer frequency, TF over GST control)
TTGGTC | 1.08 fold enrichment (6-mer frequency, TF over GST control)
TTGCCG | 1.11 fold enrichment (6-mer frequency, TF over GST control)
TGGTCA | 1.1 fold enrichment (6-mer frequency, TF over GST control)
AAAGCG | 1.04 fold enrichment (6-mer frequency, TF over GST control)
GGGTTC | 1.09 fold enrichment (6-mer frequency, TF over GST control)
CATACG | 1.12 fold enrichment (6-mer frequency, TF over GST control)
CCGATG | 1.1 fold enrichment (6-mer frequency, TF over GST control)
CCACCT | 1.08 fold enrichment (6-mer frequency, TF over GST control)
GCGCGC | 1 fold enrichment (6-mer frequency, TF over GST control)
CGCCCG | 1.26 fold enrichment (6-mer frequency, TF over GST control)
TCAACA | 1.09 fold enrichment (6-mer frequency, TF over GST control)
ACCACA | 1.16 fold enrichment (6-mer frequency, TF over GST control)

Sequence | binding signal
GTCCCA | 1.13 fold enrichment (6-mer frequency, TF over GST control)
TGGTGC | 1.05 fold enrichment (6-mer frequency, TF over GST control)
ACATGG | 1.19 fold enrichment (6-mer frequency, TF over GST control)
GTCTTG | 1.04 fold enrichment (6-mer frequency, TF over GST control)
ATGGTG | 1.04 fold enrichment (6-mer frequency, TF over GST control)
ACCACC | 1.08 fold enrichment (6-mer frequency, TF over GST control)
TGCCAA | 1.21 fold enrichment (6-mer frequency, TF over GST control)
GCTGCC | 1.03 fold enrichment (6-mer frequency, TF over GST control)
GCCCCA | 1.12 fold enrichment (6-mer frequency, TF over GST control)
CCGCTG | 1.04 fold enrichment (6-mer frequency, TF over GST control)
ACGTTG | 1.08 fold enrichment (6-mer frequency, TF over GST control)
GTTGAT | 1.09 fold enrichment (6-mer frequency, TF over GST control)
GTCTAC | 1.26 fold enrichment (6-mer frequency, TF over GST control)
CATCGC | 1.21 fold enrichment (6-mer frequency, TF over GST control)
AAGGCA | 1.04 fold enrichment (6-mer frequency, TF over GST control)
GGTTTT | 1.08 fold enrichment (6-mer frequency, TF over GST control)

These sequences were tested against T3, ETS2 (Homo sapiens, UniProt P15036 1-469) in the same assay as above. Conditions: protein: recombinant; tags: N-terminal GST; dsDNA, one strand shown.
T3 sequence: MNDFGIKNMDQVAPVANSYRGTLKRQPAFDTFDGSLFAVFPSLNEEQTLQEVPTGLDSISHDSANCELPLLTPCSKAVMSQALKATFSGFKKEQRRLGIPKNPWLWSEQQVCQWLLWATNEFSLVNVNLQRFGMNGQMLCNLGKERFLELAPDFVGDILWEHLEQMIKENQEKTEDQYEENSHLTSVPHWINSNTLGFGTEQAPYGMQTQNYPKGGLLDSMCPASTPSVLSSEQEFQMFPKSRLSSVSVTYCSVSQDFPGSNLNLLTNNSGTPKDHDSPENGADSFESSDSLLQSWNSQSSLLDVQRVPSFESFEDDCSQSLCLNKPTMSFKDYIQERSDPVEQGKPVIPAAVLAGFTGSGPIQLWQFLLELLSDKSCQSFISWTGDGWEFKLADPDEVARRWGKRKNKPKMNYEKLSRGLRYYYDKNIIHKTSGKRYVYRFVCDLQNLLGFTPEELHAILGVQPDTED
In short: as §1

Sequence | binding signal
TGGACC | 1.04 fold enrichment (6-mer frequency, TF over GST control)
TGCTGC | 1.15 fold enrichment (6-mer frequency, TF over GST control)
CCACAC | 1.03 fold enrichment (6-mer frequency, TF over GST control)
CGGCCT | 1.06 fold enrichment (6-mer frequency, TF over GST control)
GCCCAC | 1.04 fold enrichment (6-mer frequency, TF over GST control)
